# High-throughput results from PubChem BioAssay.
# Compounds with a hit are over-represented: about 2.7% of the library has one in this group of screens.
# mIDH1 inhibitor: qHTS for Inhibitors of mutant isocitrate dehydrogenase 1 (IDH1): qHTS. Isocitrate dehydrogenase [NADP] cytoplasmic (Homo sapiens), O75874. IDH1-R132H enzyme, NADPH consumption, diaphorase/resazurin fluorescence. Potency, µM (titrated, usually from 76.6 µM), most hits filed as inhibitors. actives 0.093% (n = 390,000); note: nearly all actives have a fitted effect of over 65% in size
# Target sequence (O75874 whole entry R132H, stated change not applied): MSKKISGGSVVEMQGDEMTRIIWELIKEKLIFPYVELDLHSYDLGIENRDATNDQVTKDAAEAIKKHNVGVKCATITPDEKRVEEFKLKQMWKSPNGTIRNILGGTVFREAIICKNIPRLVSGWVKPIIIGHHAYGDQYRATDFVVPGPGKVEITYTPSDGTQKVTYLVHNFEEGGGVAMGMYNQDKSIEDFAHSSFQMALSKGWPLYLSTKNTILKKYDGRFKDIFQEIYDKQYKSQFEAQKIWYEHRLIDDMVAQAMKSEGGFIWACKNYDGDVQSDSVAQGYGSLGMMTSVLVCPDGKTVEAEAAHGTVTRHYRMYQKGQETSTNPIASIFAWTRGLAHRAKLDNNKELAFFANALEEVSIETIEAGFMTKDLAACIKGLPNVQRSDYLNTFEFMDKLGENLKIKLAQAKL
#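 IDH1-R132H (0.5 ug/mL) preincubated 30 min with compound, then NADPH (0.016 mM) and alpha-KG (2 mM) added; 80 min at RT, pH 7.5. Remaining NADPH coupled via diaphorase/resazurin to fluorescence (540/590 nm); concentration-response curves normalized to no-enzyme control.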
# HEK293 tox: qHTS of GLP-1 Receptor Inverse Agonists: Cytotox Screen; HEK293 cAMP-luciferase reporter cells, luminescence, 24 h; AID 624418, 2012; Potency, µM (titrated, usually from 38.3 µM), usual class: inhibitors; actives 0.13% (n = 410,000);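 note: loss of luciferase light is scored as toxicity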
#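 A 23 nL compound transfer followed 12 hours of cell culture at 37 deg C; exposure then lasted 24 hr. Luciferase assay detection reagent was dispensed and plates read for luminescence after a 12 min room-temperature wait.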
# GLP-1R inv ag: qHTS of GLP-1 Receptor Inverse Agonists (Inhibition Mode); Potency, µM (top dose mostly 38.3 µM), actives largely listed as inhibitors; Glucagon-like peptide 1 receptor (Homo sapiens), P43220; AID 624417, 2012; actives 1.6% (n = 410,000); HEK293 GLP-1R CRE-luciferase, luminescence, 24 h; GLP-1R form is constitutively active; note: nearly all actives have a fitted effect of over 55% in size
#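 Seeding at 200 cells/uL, 12 h culture, 24 hr compound treatment, then luciferase reagent and a luminescence read; cells are HEK293 stably expressing a constitutively active GLP-1R plus cAMP-responsive luciferase.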
# GLP1R ag: qHTS of GLP-1 Receptor Agonists; Glucagon-like peptide 1 receptor (Homo sapiens), P43220; HEK293 GLP-1R CRE-luciferase, luminescence, 4-6 h; cells express a hypersensitive GLP-1R form; Potency, µM (highest dose often 45.6 µM), hits mostly activators; actives 0.007% (n = 380,000)
# rTrxR1 inhibitor: qHTS Assay for Inhibitors of Mammalian Selenoprotein Thioredoxin Reductase 1 (TrxR1): qHTS; recombinant rTrxR1, NADPH fluorescence consumption, selenite substrate; Potency, µM (titrated, usually from 114 µM), hits mostly inhibitors; actives 1% (n = 390,000); AID 588453, 2011; note: nearly all actives have a fitted effect of over 65% in size
#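 Rat TrxR1 (90 nM in the dispensed reagent) was pre-reduced with 400 uM NADPH for 5 min at room temperature, then incubated with compound for 15 min. After 400 uM selenite was added, NADPH fluorescence (Ex 340/Em 450 nm) was followed for 8 min.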
# TrxR1 substrate: qHTS Assay for Substrates of Mammalian Selenoprotein Thioredoxin Reductase 1 (TrxR1): qHTS; actives 0.01% (n = 390,000); Thioredoxin reductase 1, cytoplasmic (Rattus norvegicus), O89049; purified TrxR1 substrate turnover, NADPH consumption readout; AID 588456, 2011; Potency, µM (titrated, usually from 114 µM); note: nearly all actives have a fitted effect of over 50% in size
#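 Rat TrxR1, dispensed at 90 nM, was prereduced with 400 uM NADPH (final) for 5 min at ~22 deg C, then incubated with compound 15 min before 400 uM selenite. A first-read NADPH fluorescence drop versus no-compound background flagged substrates.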
# A number is an active result; . = inactive; ? = inconclusive; / = no result given. Calls come from the whole dose curve; as a rule, active = well fitted curve in the direction sought with a large enough effect; inconclusive = small, poorly fitted or top-dose-only effect, or another doubt; inactive = no such curve, though single readings can be large; an effect the other way counts as inactive or inconclusive.
SMILES,mIDH1 inhibitor,HEK293 tox,GLP-1R inv ag,GLP1R ag,rTrxR1 inhibitor,TrxR1 substrate
CSc1ccc(/C=C/C(=O)c2ccc(NC(=O)C(C)C)cc2)cc1,.,?,10µM,.,.,.
CCN1CCc2c(sc(-n3cccc3)c2C(C)NC(=O)Nc2cc(Cl)c(OC)cc2OC)C1 (configuration not stated),.,.,.,/,.,.
Cc1ccc(F)cc1NC(=O)N1CCN(C2c3ccccc3-c3ccccc32)CC1,.,.,13µM,.,.,.
CCCN1CNc2c(c(=O)[nH]c(=S)n2CCc2ccc(OC)cc2OC)C1,/,/,/,/,.,.
C=CCOc1ccccc1CN(C(=O)CCl)c1ccc2c(c1)OCO2,.,.,?,.,20µM,.
CCOC(=O)CN(C)C(=O)C1CC(CO[Si](C)(C)C(C)(C)C)=CN1C(=O)OC(C)(C)C (configuration not stated),/,/,/,/,?,.
CCOc1cc(S(=O)(=O)n2cc(-c3ccc(F)cc3)c(N)n2)cc(OCC)c1OCC,.,?,2.2µM,.,.,.
COc1ccc(CCNC(=O)CS(=O)Cc2nc(-c3cccs3)oc2C)cc1OC (configuration not stated),.,.,.,.,40µM,.
C/C(=N\NC(=S)Nc1c(C)cccc1C)c1cc2ccccc2o1,.,.,?,.,.,.
CC1(C)S[C@@H]2[C@H](NC(=O)[C@H](N)c3ccccc3)C(=O)N2[C@@H]1C(=O)OCOC(=O)[C@@H]1N2C(=O)C[C@@H]2S(O)(O)C1(C)C,/,/,/,.,/,/
CCOc1ccc(S(=O)(=O)Nc2ccc(Cl)cn2)c(C)c1C,.,.,11µM,.,.,.
Cc1ccc2sc(N(CCCN(C)C)C(=O)c3ccc(S(=O)(=O)N(C)C4CCCCC4)cc3)nc2c1C,.,?,2.8µM,.,.,.
O=C(c1ccc(OC2CCN(CCc3ccccc3)CC2)cc1)N1CCCC1,.,.,?,.,.,.
Cc1ccc(Cn2nc(C)cc2C(=O)Nc2ccc(Cl)cc2)cc1,.,.,4.47µM,.,.,.
O=C(C1CCN(S(=O)(=O)Cc2ccccc2)CC1)N1CCN(c2cccc(C(F)(F)F)c2)CC1,.,.,.,/,.,.
CC1Cc2cc(S(=O)(=O)CCC(=O)Nc3ccc(F)cc3Cl)ccc2N1C(=O)C1CC1 (configuration not stated),.,.,.,/,.,.
CCN1CCN(c2cc(C)c3cc(NC(=S)N4CCN(c5ccccc5)CC4)ccc3n2)CC1,.,.,1.3µM,.,.,.
CCOC(=O)c1c(/N=C/N(C)C)sc(/C=N/Nc2ccccc2)c1-c1ccccc1Cl,.,.,3.5µM,.,.,.
CCOC(=O)c1c(-c2ccccc2)csc1NC(=S)NC,.,?,.,.,.,.
OC(COc1ccc(CNCCc2ccccc2F)cc1)CN1CCCCC1 (configuration not stated),.,.,5µM,.,.,.
COc1cc(C=NNc2ccccc2)ccc1OC(=O)c1ccccc1,.,.,1µM,.,/,/
Cc1scc(C(=O)NCc2ccco2)c1-c1ccccc1,.,.,.,.,14µM,.
COc1ccc(/C=C2\CN(Cc3ccccc3)C/C(=C\c3ccc(OC)c(O)c3)C2=O)cc1O,.,?,8.9µM,.,.,.
N#Cc1cc2ccccc2nc1SCC(=O)NC1CC1,.,.,.,.,.,.
Cc1nc2n(c(=O)c1CCN1CCC(c3noc4cc(F)ccc34)CC1)CCC[C@@H]2O,/,/,/,.,.,.
SMILES,mIDH1 inhibitor,HEK293 tox,GLP-1R inv ag,GLP1R ag,rTrxR1 inhibitor,TrxR1 substrate
Cc1cc(-n2c(C)cc(C(=O)CCl)c2C)no1,.,?,10µM,.,?,.
Nc1cc(N)[nH]c(=S)n1,/,/,/,/,.,.
Cc1cc(=O)n(CC(=O)Nc2ccc(Cl)c(Cl)c2)c(-n2nc(C)cc2C)n1,.,.,.,/,.,.
COc1ccc(CC2(CO)CCN(Cc3cc4ccccc4o3)CC2)cc1,.,.,10µM,.,.,.
Cc1ccc(SC(CC(=O)c2ccc(C)cc2)C(=O)O)cc1 (configuration not stated),.,.,?,.,39.8µM,.
Cc1ccc(C2(C)NC(=O)N(CC(=O)Nc3ccc(Cl)c(S(=O)(=O)N4CCCCC4)c3)C2=O)cc1 (configuration not stated),.,.,10µM,.,.,.
OC(COc1ccc2ccccc2c1Br)Cn1cnc(-c2ccccc2)c1 (configuration not stated),.,.,10µM,.,.,.
S=C1Nc2ccccc2CS1,.,?,?,.,/,/
COc1ccc(CN2CCN(Cc3ccc(C(F)(F)F)cc3)CC2)c(OC)c1,.,.,11µM,.,.,.
CO/S(=N\S(=O)(=O)c1ccc(Cl)cc1)c1ccc([N+](=O)[O-])cc1 (configuration not stated),/,/,/,/,.,.
COc1ccc(Oc2c(C=O)c3ccccc3n2C)cc1,.,.,10µM,.,.,.
COc1cc(NC(=O)C(c2ccccc2)c2ccccc2)c(C(=O)O)cc1OC,.,.,.,.,.,.
Cc1ccc(-n2nc3c(=O)n(CC(=O)NC(C)C)nc(C)c3c2C)cc1,.,.,.,/,.,.
COc1cc(C(=O)NNC(=O)c2ccco2)cc(OC)c1OC,.,.,.,.,.,.
CC1C=CC(C)C(C(=O)c2ccccc2)C1C(=O)c1ccccc1 (configuration not stated),.,.,12.6µM,.,/,/
Cc1ccc(-c2nnnn2-c2ccc(C)cc2)cc1,.,.,.,.,.,.
COc1ccc(CN(Cc2ccco2)c2cnc(S(C)(=O)=O)nc2C(=O)Nc2ccc(C)c(Cl)c2)cc1,.,.,.,/,.,.
CCN(CC)S(=O)(=O)c1ccc2c(c1)N(CC(=O)Nc1cccc(C#N)c1)C(=O)CO2,/,.,.,/,.,.
C=CCNC(=O)c1onc(CSc2ccc(Cl)cc2)c1C(=O)NCC=C,.,?,12.6µM,.,.,.
COc1cccc(C(=O)N(Cc2ccc(N(C)C)cc2)Cc2ccco2)c1,/,.,.,/,.,.
